# Potency and affinity values are given separately. The source made the active and inactive calls.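 The calls were made as follows: active = viability below 70% at one or more tested doses; inactive = viability above 70% at every dose tested.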
# Assay: cytotoxicity of synthesized analogs in Vero cells, SAR follow-up, cytotoxicity control for West Nile virus antiviral project, cell-based, set II (AID 2402)
# Conditions: Vero E6 viability, CellTiter-Glo, 72 h; series mostly up to 100 µM
row,SMILES,outcome
1,CC(=O)Nc1ccc2nc3n(c(=O)c2c1)CCC3,inactive
2,O=C(CSc1nc2ccccc2c(=O)n1-c1ccc(F)cc1)Nc1ccc2c(c1)OCCO2,inactive
3,Cc1ccc2nc3n(c(=O)c2c1)CCC3,inactive
4,CC1(O)c2cc(Br)ccc2N=C2CCCN21 (stereo not given),inactive
5,OC1c2cc(I)ccc2N=C2CCCN21 (stereo not given),inactive
6,Cc1cc(OC(=O)c2c(F)cccc2F)n(Cc2ccccc2)n1,inactive
7,COc1ccc(NC(=O)CSc2nc3ccccc3c(=O)n2-c2ccc(F)cc2)cc1,inactive
8,O=C(CSc1nc2ccccc2c(=O)n1-c1ccccc1)Nc1ccc2c(c1)CCC2,inactive
9,O=c1c2cccc(Cl)c2nc2n1CCC2,inactive
10,O=c1c2c(F)cccc2nc2n1CCC2,inactive
11,Nc1ccc2nc3n(c(=O)c2c1)CCC3,inactive
12,Cc1cccc2nc3n(c(=O)c12)CCC3,inactive
13,O=[N+]([O-])c1ccc2c(c1)C(O)N1CCCC1=N2 (stereo not given),inactive
14,Cc1cccc2c(=O)n3c(nc12)CCC3,inactive
15,COc1ccccc1NC(=O)CSc1nc2ccccc2c(=O)n1-c1ccc(F)cc1,inactive

# Source: PubChem BioAssay AID2402 (Southern Research Specialized Biocontainment Screening …, 2010)
